Data reported in PubChem BioAssay AID588501 (NMMLSC, 2011).
About 420 (0.12%) of roughly 360,000 compounds were called active. What follows is part of a selection rich in actives, with near analogues and random picks from the rest. A number with no mark means an inactive call. Rule as the data show it: active = inhibition above about 30%; inconclusive = no clear call, values can overlap the other calls; inactive = below that.

The compounds below were run against Lethal factor (Bacillus anthracis) (UniProt P15917) (assay: anthrax lethal factor cleavage blockers – biochemical, multiplex microsphere, MLPCN library, primary screen (AID 588501; also: plate controls were buffer without enzyme for full effect and enzyme alone for no effect)). Settings: multiplex microsphere protease cleavage assay, LF; at 10 µM; hits give high values.

In order of falling inhibition:
1. O=C(N/C(=C\c1ccc([N+](=O)[O-])cc1)C(=O)N1CCCCC1)c1ccco1  14.4%
2. CCCCC(CC)CNCc1cccn1CCN1CCOCC1 (stereo not drawn)  9%
3. CC(C)[C@@H](NC(=O)OC(C)(C)C)C(=O)NCC1CCC(C(=O)N[C@@H](Cc2ccccc2)C(=O)O)CC1 (stereo partly drawn)  9%
4. Cc1onc(-c2ccccc2Cl)c1C(=O)N(Cc1ccc(N(C)C)cc1)C(C)C  8.3%
5. O=c1oc2ccccc2c(CNc2ccccc2)c1[N+](=O)[O-]  7.9%
6. Cc1cc2nc(SCCN3CCOCC3)[nH]c2cc1C  7.8%
7. C=C1C(=O)[C@]23C[C@H]1CCC2[C@@]1(C)C(C[C@@H]3O)[C@](C)(C(=O)O)CC[C@@H]1O (stereo partly drawn)  6%
8. CCc1ccccc1NC(=S)Nc1cc(OC)c(NC(=O)C(C)C)cc1OC  5.6%
9. O=S(=O)(c1cccc(S(=O)(=O)N2CCC(n3nnc4ccccc43)CC2)c1)N1CCCCC1  4.7%
10. OCC[C@H]1C[C@@H](O)[C@H](O)[C@@]2(OCCc3ccccc32)O1  3.4%
11. COc1cc2c(cc1OC)C(C)N(S(=O)(=O)c1cnc(Cl)c(Cl)c1)CC2 (stereo not drawn)  3.2%
12. CCC(=O)Nc1cccc(NC(=O)CSc2nnnn2C2CCCC2)c1  3.1%
13. COc1ccccc1N1CCN(CC(=O)NC(=O)NCc2ccco2)CC1  2.9%
14. CCC1CCc2c(sc(NC(C)=O)c2C#N)C1 (stereo not drawn)  2.5%
15. CCN(CC(=O)Nc1ccccc1C(F)(F)F)C(=O)CSCc1c(C)noc1C  2.2%
16. COC(=O)c1ccc2nc(-c3ccc(C)cc3)c(Cc3ccc(OC)cc3C)n2c1  2.1%
17. O=C(Nc1nnc(C2CC2)s1)C1=NN(C2CCS(=O)(=O)C2)C(=O)CC1 (stereo not drawn)  1.6%
18. Cc1ccc(NC(=O)C2CCN(S(=O)(=O)c3ccc4c(c3)NC(=O)CO4)CC2)cc1C  1.3%
19. Cc1cc(Br)ccc1NC(=O)CN(C)C(=O)CN1C(=O)NC2(CCCC2)C1=O  1.3%
20. COc1ccc(N2CCN(C(=O)c3ccccc3NC(=O)C3=C(C)OCCS3)CC2)cc1  1.2%
21. COc1ccc(CC(=O)NC(C)c2ccc(Cl)c(Cl)c2)cc1S(=O)(=O)N1CCOCC1 (stereo not drawn)  1.2%
22. COc1ccc(C2c3[nH]c4ccccc4c3CCN2CCCn2cccn2)cc1C (stereo not drawn)  1.2%
23. CCOC(=O)C1CCN(Cc2coc3ccc(Cl)cc3c2=O)CC1  0.9%
24. COc1cc(Cl)ccc1OCc1cc(C(=O)N2CC[C@@H]3CCCC[C@H]3C2)no1  0.9%
25. COc1ccc(-c2nc3ccccc3n2CCC(C)C)cc1OC  0.7%
26. COc1ccc(CNC(=O)C(NS(=O)(=O)c2cccc3nsnc23)C(C)C)cc1 (stereo not drawn)  0.7%
27. CC(C)OCCCNC(=O)c1ccc(C2SCC(=O)N2Cc2ccco2)cc1 (stereo not drawn)  0.6%
28. O=C(Nc1cccc(F)c1)NC1CCCc2ccccc21 (stereo not drawn)  0.6%
29. CCC(C)(C(=O)Nc1ccccc1C)N(C(=O)CNC(C)=O)c1ccc(C)cc1 (stereo not drawn)  0.5%
30. CCN(Cc1ccccc1)C(=O)CCS(=O)(=O)c1ccc2c(c1)oc(=O)n2C  0.5%
31. O=C(CNC(=O)c1ccccc1F)c1ccc(Br)cc1  0.4%
32. CCCCN(C(=O)c1ccc(S(=O)(=O)N2CCOCC2)cc1)C1CCS(=O)(=O)C1 (stereo not drawn)  0.4%
33. COCCNc1ncnc2c1nc1n2CCCC1  0.3%
34. CC(=O)Nc1ccc(NC(=O)c2ccc3c(c2)C(=O)N(c2ccccc2C)C3=O)cc1  0.3%
35. CCOc1ccccc1-c1nc(CN2CCC(C(=O)N3CCOCC3)CC2)c(C)o1  0.2%
36. COC(c1ccccc1)c1nnc(CCC(=O)N2CCN(CCOc3ccccc3)CC2)o1 (stereo not drawn)  0.2%
37. O=C(Nc1cccc(F)c1)c1coc(=O)c(Br)c1  0.1%
38. COc1ccc(-n2c(O)c(C=NCC(c3ccco3)N3CCCC3)c3ccccc3c2=O)cc1OC (stereo not drawn)  0%
39. COc1cc(-c2nc(S(=O)(=O)c3ccc(Cl)cc3)c(N(C)C)o2)cc(OC)c1OC  0%
40. COC(=O)Cc1ccc(N(Cc2ccccc2F)S(=O)(=O)c2ccc(Br)cc2)cc1  -0.1%
41. Cc1noc(C)c1CSc1nnc2ccc3ccccc3n12  -0.1%
42. C/C=C/C(=O)Nc1nnc(C(C)C)s1  -0.2%
43. COc1ccc(C2=NS(=O)(=O)N(C)C(C(=O)N3CCCCC3)=C2)cc1  -0.5%
44. COc1cc(S(=O)(=O)N2CCN=C2c2ccccc2)ccc1Cl  -0.6%
45. CNC(=O)c1nnn(-c2ccccc2)c1C(=O)NC  -0.6%
46. Cc1ccc(-c2csc(N3CCN(c4cc5c(cc4Cl)nc(-c4ccncc4)n5CCOCCO)CC3)n2)cc1  -0.9%
47. NS(=O)(=O)c1ccc(CCNC(=O)c2ccc(Cl)c(S(=O)(=O)N3CCCCCC3)c2)cc1  -0.9%
48. Cc1ccc(CSCC2Nc3ccc(C(=O)N4CCN(c5ccc(F)cc5)CC4)cc3NC2=O)cc1 (stereo not drawn)  -0.9%
49. Cc1cccc(C)c1-n1nnnc1C(CCc1ccccc1)N1CCN(C/C=C/c2ccccc2)CC1 (stereo not drawn)  -0.9%
50. C#CCNC(=O)[C@H](Cc1ccc(C(=O)c2ccccc2)cc1)NC(=O)OC(C)(C)C  -1%
51. COc1ccccc1OCCC(=O)OCC(=O)NCc1ccccc1  -1.1%
52. Nc1ncnc2c1cnn2C1CC(O)C(CO)O1 (stereo not drawn)  -1.1%
53. COc1ccc(OCC(=O)NCCc2ccc(S(N)(=O)=O)cc2)cc1  -1.2%
54. CCC(CC)C(=O)Nc1cc(C(=O)OC)cc(C(=O)OC)c1  -1.3%
55. O=[N+]([O-])c1ccc(C(S(=O)(=O)Cc2ccccc2)S(=O)(=O)Cc2ccccc2)cc1  -1.4%
56. O=C(O)c1ccc(S(=O)(=O)N2CCC(Cc3ccccc3)CC2)cc1  -1.5%
57. Cc1ccc(NS(=O)(=O)c2ccc(-c3coc(C)n3)cc2)c(C)c1  -2%
58. Oc1ccccc1N1CCN(C(=S)NCc2ccccc2)CC1  -2.2%
59. CNC[C@H]1Oc2c(NC(=O)C3CCCCC3)cccc2C(=O)N([C@H](C)CO)C[C@@H]1C  -2.2%
60. CCc1nc2ccc(C(=O)NC3CCN(Cc4ccccc4)CC3)cn2c1N(C)CCN1CCOCC1  -2.5%
61. COC(=O)c1ccc(CSc2nc3cc(Cl)ccc3o2)cc1  -2.5%
62. CC(=O)c1ccc(N2C(=NC(=O)C(C)C)SC3CS(=O)(=O)CC32)cc1 (stereo not drawn)  -2.5%
63. Cc1ccc(C(=O)O)cc1-c1ccc(/C=C2\SC(=O)N(CC(=O)Nc3ccc4c(c3)OCO4)C2=O)o1  -2.8%
64. Nc1cccc(-c2cncc(N3CCN(Cc4ccccn4)CC3)n2)c1  -2.8%
65. Cc1c(Cl)c([N+](=O)[O-])nn1CC(=O)NCC1CCCO1 (stereo not drawn)  -2.9%
66. Cc1cccc(N2CCN(C(=O)CCS(=O)(=O)c3ccc4c(c3)NC(=O)C(C)S4)CC2)c1C (stereo not drawn)  -3%
67. CCc1ccccc1NC(=O)CSc1nnc(CCNC(=O)OC(C)(C)C)o1  -3.1%
68. COCCn1c(N)c(NCc2ccccc2)c(=O)[nH]c1=O  -3.2%
69. O=C(NNC1=NCCC1)c1cccc(S(=O)(=O)N2CCCCC2)c1  -3.2%
70. COc1cc(OC)cc(-c2c(-c3cccs3)c3cc(-c4ccc(OC)cc4F)ccc3n2C)c1  -3.2%
71. OCC1(Cc2ccccc2C(F)(F)F)CCN(Cc2cccc3cnccc23)CC1  -3.3%
72. Cc1ccccc1N1CCN(C2CCCN(C(=O)c3ocnc3C)C2)CC1 (stereo not drawn)  -3.3%
73. CCCCC(=O)Nc1ccc2c(c1)C(=O)NC2=O  -3.5%
74. COc1cc(NC(=O)CSc2nnc3ccc(-c4ccncc4)nn23)cc(OC)c1  -3.6%
75. O=C(NCC(c1ccco1)N1CCc2ccccc21)c1cccc(F)c1 (stereo not drawn)  -3.6%
76. CC(C)(C)c1ccc(C(=O)N2CCN(CCNC(=O)C(=O)Nc3ccc(F)cc3)CC2)cc1  -3.8%
77. CCN(CC)C(=O)C1=C(C)N(Cc2ccc(OC)cc2)C(=O)C(CC(=O)NCCCCc2ccccc2)C1 (stereo not drawn)  -3.9%
78. NS(=O)(=O)c1ccc(-c2ccc(/C=C3\SC(=O)NC3=O)o2)cc1  -4.1%
79. CC(C)NC(=O)COCc1cc(-c2ccc3c(c2)OCO3)on1  -4.5%
80. CNC(=O)c1c(NC(NC(=O)c2ccco2)C(=O)c2ccc(Cl)cc2)sc2c1CCCC2 (stereo not drawn)  -4.6%
81. O=C(NCc1ccccc1Cl)NC(=O)c1csc([N+](=O)[O-])c1  -4.7%
82. O=S(N1CCCCCC1)C12CC3CC(CC(C3)C1)C2 (stereo not drawn)  -5.3%
83. O=C(CC(c1ccccc1)c1cc(Cl)ccc1O)NCCN1CCOCC1 (stereo not drawn)  -5.6%
84. CC1(C(=O)NS(=O)(=O)Cc2cccc(Cl)c2)CCN1C(=O)Cc1ccc(Cl)cc1Cl (stereo not drawn)  -5.7%
85. CCn1c(SCC(=O)Nc2ccc(C)cc2)nc2nc3c(cc2c1=O)CCCC3  -5.9%
86. NC1=NC(=O)C(Cc2cccc(Cl)c2Cl)S1 (stereo not drawn)  -6.2%
87. Cc1cccc(N2CCN(C(C)C(=O)N3CCc4ccccc43)CC2)c1C (stereo not drawn)  -6.6%
88. O=C(NCc1ccncc1)C(=O)NCC1OCCN1S(=O)(=O)c1ccc(Br)cc1 (stereo not drawn)  -6.7%
89. O=C(O)C1CCCN(CCC=C(c2ccccc2)c2ccccc2)C1 (stereo not drawn)  -6.7%
90. Cc1ccc(OCC(=O)N2CCN(C(=O)c3cccnc3)CC2)cc1  -7.8%
91. CCC(=O)N1Cc2cc(C(=O)NCc3cccc(F)c3)nc(-c3cccc(C4=CCCC4)c3)c2[C@H]1CCO  -8.3%
92. O=C(COC(=O)CNC(=O)C1CCCCC1)Nc1cccc(F)c1  -8.5%
93. O=C(c1ccc(F)cc1)n1c(=S)nc2ccccn21  -9.4%
94. OC(c1ccccc1)C(CN1CCOCC1)c1ccccc1 (stereo not drawn)  -9.8%
95. Cc1ccc2cc(CCNC(=O)c3c(-c4ccccc4Cl)noc3C)c(=O)[nH]c2c1  -10.3%
96. O=C1NC[C@H](CCCCN2C[C@H](Cc3ccc(O)cc3)N(CCc3ccccc3)C(=O)C2=O)N(CCc2ccccc2)C1=O  -11.9%
97. CN1CCc2nc(SC(C(=O)O)c3ccccc3)c(C#N)c(-c3cccs3)c2C1 (stereo not drawn)  -13.7%
98. Cc1cc(C)cc(OCc2nnc(SCC(=O)OC3CCCCC3)o2)c1  -14.4%
99. CN1/C(=c2/s/c(=C3/C(=O)N(c4ccccc4)NC3=Nc3ccccc3)n(C)c2=O)C(C)(C)c2ccccc21  -14.6%

For `CC(=O)OCCN(CCCn1c(-c2ccncc2)nc2ccccc21)c1nc(-c2ccc(C)cc2)cs1`, the inhibition was 41.1% (active).
`OC(c1ccc(Cl)cc1)C(CN1CCOCC1)c1ccccc1` (stereo not drawn) was tested, and the inhibition was 40.7% (active).
`O=C(C[n+]1cc(Br)cc2ccccc21)c1ccc(F)cc1` was tested, and the inhibition was 36.5% (active).
`Cc1onc(-c2ccccc2Cl)c1C(=O)NCCn1ccc2ccccc21` was tested, and the inhibition was 53.9% (active).
`CN1C(=O)/C(=C\c2ccc(-c3ccccc3)o2)SC1=S` was tested, and the inhibition was 30.1% (active).
In the case of `O=C(CN1CCN(c2ccccc2O)CC1)NC(=O)NCc1ccccc1`, the inhibition was 50.8% (active).
`CC(=O)Nc1ccc(Oc2ccc3c(c2)C(=O)NC3=O)cc1` was tested, and the inhibition was 30.3% (active).
`O=C(Nc1cccc(F)c1)[C@@H]1CCCN1` was tested, and the inhibition was 41.3% (active).
For `CC(C)(C)OC(=O)NC(Cc1ccccc1)C(=O)NC(CSC1CCCCO1)C(=O)NN` (stereo not drawn), the inhibition was 39.5% (active).
